Screening data deposited in PubChem by National Center for Advancing Translational Sciences (NCATS).
An excerpt weighted towards active compounds, which were near 8% of everything screened.
MCF10A rerep: induces DNA re-replication in MCF 10a normal breast cells; MCF 10A DNA re-replication, Hoechst nuclear intensity, 48 h; Potency, µM (titrated, usually from 46.1 µM), for the others: at the highest dose activity, positive = re-replication, hits mostly activators; 350,000 tested, 2.9% active; also: % of control where 0% means no effect; nearly all actives have a fitted effect of over 50% in size
HT1080 IDH1KD tx: HT-1080 IDH1 knockdown cell toxicity (counter line). HT-1080 IDH1 knockdown viability, ATP luminescence, 48 h. Potency, µM (highest dose often 46.1 µM), without a hit: at the highest dose activity, negative = toxicity, actives largely listed as cytotoxic. 360,000 tested, 2% active. AID 686971;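 also: 0% = DMSO wells and -100% = cell-free medium wells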
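Cytotoxicity counter-line: IDH1KD HT-1080, 48 h, CellTiter-Glo. Curves classed by r2, magnitude and activity.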
HT1080NT lethal: kills 2HG-producing HT-1080-NT fibrosarcoma cells; HT-1080-NT fibrosarcoma viability, CellTiter-Glo ATP luminescence, 48 h; Potency, µM (top dose mostly 46.1 µM), for the others: at the highest dose activity, negative = less viability, actives largely listed as cytotoxic; 360,000 tested, 1.6% active;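 also: NT is the 2HG producing partner of a matched IDH1 knockdown line; 0% = DMSO-treated cells and -100% = media-only wells without cells; nearly all actives have a fitted effect of over 55% in size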
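750 cells/well, RPMI + 5% FBS; 2 h settle, compound pin-transfer, 48 h at 37 degrees C. CellTiter-Glo 10 min RT, luminescence. Normalized to DMSO and media-only wells.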
KB-3-1 cytotox: KB-3-1 parental cell cytotoxicity | 400,000 tested, 1.4% active | KB-3-1 viability, CellTiter-Glo ATP luminescence, 72 h | Potency, µM (titrated, usually from 46.1 µM), actives largely listed as cytotoxic; also: % is scaled to controls: 0 for no effect and ±100 for the full control effect; nearly all actives have a fitted effect of over 60% in size
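Viability of parental KB-3-1 cells, measured by CellTiter-Glo luminescence, followed a 72 h incubation at 37 °C with pinned compounds in phenol-red-free DMEM containing 10% FBS.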
KB-V1 cytotox: KB-V1 MDR subline cytotoxicity | Potency, µM (top dose mostly 46.1 µM), most hits filed as cytotoxic | KB-V1 MDR cells viability, CellTiter-Glo, 72 h | 400,000 tested, 3.4% active | AID 1347076; also: % is scaled to controls: 0 for no effect and ±100 for the full control effect; nearly all actives have a fitted effect of over 60% in size
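Cells of the MDR subline KB-V1 are plated, dosed with compound at multiple concentrations, and incubated 72 h at 37 degrees C; CellTiter-Glo is then added and luminescence read after 10 min.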
SW480 rerep: inducers of DNA re-replication in SW480 colon cancer cells; SW480 DNA re-replication, Hoechst DNA content imaging, 48 h; Potency, µM (series often up to 46.1 µM), for the others: top-dose re-replication activation, usual class: activators; 340,000 tested, 1.8% active; AID 624297; also: % of control where 0% means no effect; nearly all actives have a fitted effect of over 55% in size
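First, 250 cells per well were seeded. Next, compound or vehicle (23 nL) was pinned in, plates sat 48 hr at 37 C. Finally Hoechst was added for 40 min before fluorescence scanning.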
* hit, by the source's call; i = inactive; ? = inconclusive; / = not tested or not shown; ! = not confirmed by another sample; [ ] = remark or other dose. Calls follow the shape of the dose curve; as a rule, active = well fitted curve in the direction sought with a large enough effect; inconclusive = small, poorly fitted or top-dose-only effect, or another doubt; inactive = no such curve, though single readings can be large; an effect the other way counts as inactive or inconclusive. Potency is read from the fitted curve at half-maximal effect.

SMILES	MCF10A rerep	HT1080 IDH1KD tx	HT1080NT lethal	KB-3-1 cytotox	KB-V1 cytotox	SW480 rerep
CCCn1ncc(CN2CCC(C(=O)Nc3cccc(-c4cccc(F)c4)c3)CC2)c1C	?	?	21µM*	?	i	?
CCc1c(C)sc(NC(=O)c2cc(-c3ccc(OC)cc3)on2)c1C#N	/	/	/	i	?	/
CCCN(CC(=O)Nc1ccccc1OC)CC(=O)c1c(N)n(Cc2ccccc2)c(=O)n(C)c1=O	-1%	6%	-1%	?	i	-8%
O=C(CSc1nnc(-c2ccc(Cl)cc2)o1)N1CCc2ccccc21	/	/	/	i	i	/
CCC(=O)N(C1=C(NC(C)C)C(=O)c2ccccc2C1=O)C(C)C	6%	-3%	-16%	?	?	-9%
O=[N+]([O-])c1ccc(N2CCN(Cc3ccccc3)CC2)s1	-3%	-4%	-12%	i	?	7%
CCN(CC)C(=O)Nc1ccc(OC[C@H](O)CNC(C)(C)C)c(C(C)=O)c1	1%	/	/	/	/	-1%
COc1ccc(C2C(C(N)=O)=C(C)Nc3nc(CCCO)nn32)c(OC)c1 (stereo not given)	/	/	/	i	i	/
CCC(CC)c1nn2c(N)c(/C=C3\C(C)=Nc4ccccc43)c(=O)nc2s1	23µM*	-5%	-6%	i	?	-6%
Cc1cnc(C(=O)Nc2cccc3cccnc23)cn1	?	?	?	5.2µM*	?	?
O=C(Nc1ccc(Cl)cn1)c1ccc([N+](=O)[O-])o1	12µM*	21µM*	23µM*	i	?	2.9µM*
Cc1cc(N)n2ncc(-c3ccc(Cl)cc3)c2n1	?	?	?	18µM*	?	6%
COc1ccc(C(=O)OC2=C(C(=O)c3ccccc3)N(C)S(=O)(=O)c3ccccc32)cc1OC	/	/	/	i	i	/
COc1ccc(OC)c(NS(=O)(=O)c2ccc3[nH]c4c(c3c2)CCCCC4)c1	/	/	/	?	16µM*	/
COc1ccc(Cn2nnnc2C(c2cccs2)N2CCSCC2)cc1 (stereo not given)	-1%	-2%	6%	i	i	0%
COc1ccccc1-c1noc(CCC(=O)Nc2cccc(C(F)(F)F)c2)n1	18%	-19%	0%	?	21µM*	1%
COc1ccc(-c2[nH]c(-c3ccc(Cl)cc3)nc2SCC(=O)NCC2CCCO2)cc1 (stereo not given)	/	/	/	i	i	/
CCOC(=O)C1=C(C)Nc2ncnn2C1c1cc(Br)ccc1F (stereo not given)	?	?	-8%	?	21µM*	-4%[9.22 µM]
CCSc1nnc(NC(=O)CSc2nccn2-c2cc(C)cc(C)c2)s1	12%	13%	19%	i	i	-5%
CCc1nnc(NC(=O)C(=O)c2cc(C)n(-c3ccccc3)c2C)s1	/	/	/	i	i	/
O=C(Nc1ccc(Cl)cn1)c1ccccc1F	13µM*	-27%	?	23µM*	?	12µM*
COc1cc2c(cc1OC)C(c1cccs1)N(C(=O)c1cccnc1)CC2 (stereo not given)	?	?	-28%	5.8µM*	?	5.2µM*
COc1ccc(Cn2nnnc2C(c2cccs2)N2CCCCCC2)cc1 (stereo not given)	5%	-18%	-18%	?	16µM*	19%
Cc1ccc(C=NNC(=O)c2cc(-c3cccnc3)nc3ccccc23)o1	5.2µM*	?	?	?	?	7.3µM*
Cn1c2ccccc2c(=O)c2c(=O)n(C3CCCCC3)c(-c3cccs3)nc21	?	-12%	2%	?	12µM*	1%
SMILES	MCF10A rerep	HT1080 IDH1KD tx	HT1080NT lethal	KB-3-1 cytotox	KB-V1 cytotox	SW480 rerep
O=c1[nH]cnc2c1ncn2C1OC(CO)C(O)C1O (stereo not given)	4%	3%	0%	i	i	-7%
C(=C\c1ccccc1)/CSc1nnc(-c2ccccc2)n1Cc1ccco1	5.2µM*	7.1µM*	7.1µM*	i	18µM*	23µM*
O=C(c1cccs1)N1CCN(Cc2ccccc2)CC1	6%	5%	17%	i	i	-2%
Cc1ccc(C)c(C(=O)OCC(=O)NC(=O)NCc2ccccc2)c1	/	2%	-8%	i	i	/
CCc1c(C)nc2ncnn2c1N1CCCC(C(=O)NCc2ccco2)C1 (stereo not given)	1%	5%	1%	?	i	-12%
Cc1ccc(Cl)cc1NC(=O)Nc1nnc(N2CCCC(C)C2)s1 (stereo not given)	/	/	/	i	i	/
Oc1ccccc1/C=N/NC(=S)NC1CC2CC1C1C=CCC21 (stereo not given)	21µM*	8.2µM*	?	?	21µM*	?
CCOc1ccccc1NC(=O)CN1Cc2ccccc2C1=O	/	/	/	?	i	/
O=C(CCc1nc(-c2ccccc2F)no1)Nc1ccc(Oc2ccccc2)cc1	?	16µM*	15µM*	?	?	?
Clc1ccc2oc(-c3ccccc3)cc(=NCCCN3CCOCC3)c2c1	8%	?	?	?	21µM*	5%
CCOc1cc(-c2c(C#N)c(N)nc3c2CCc2ccccc2-3)ccc1O	?	?	-28%	?	23µM*	?
COc1cccc(NC(=O)c2cncs2)c1	-9%	-2%	-1%	i	i	-12%
CCC(=O)Nc1nc(CC(=O)Nc2ccccc2OC)cs1	-1%	-1%	-5%	i	i	-4%
CCC(C)c1ccc(NC(=S)NCc2cccnc2)cc1 (stereo not given)	10%	10%	23%	?	18µM*	-5%
CCc1ccc(S(=O)(=O)/N=C2\C=C(Nc3cccc(C(=O)O)c3)C(=O)c3ccccc32)cc1	?	7.3µM*	8.2µM*	i	i	115%
O=C(CSc1ncccn1)N1CCN(C(=O)CSc2ncccn2)CC1	-5%	6%	4%	i	i	-6%
Oc1c(C(c2ccccc2)N2CCOCC2)ccc2ccccc12 (stereo not given)	16µM*	-19%	-14%	?	i	?
O=C(CN1C(=O)C2(SCC(=O)N2c2ccccc2)c2ccccc21)NCc1ccccc1Cl (stereo not given)	/	/	/	i	i	/
